Source: PubChem BioAssay (National Center for Advancing Translational Sciences (NCATS))
LmPK inh: qHTS Assay for Inhibitors of Leishmania Mexicana Pyruvate Kinase (LmPK) | Q27686 | purified LmPK, Kinase-Glo ATP luminescence, 1 h | Potency, µM (series often up to 57.5 µM), for the others: at the highest dose activity change, negative = inhibition, actives largely listed as inhibitors | 290,000 compounds, 0.37% hits; note: potency is the fitted concentration of half-maximal effect; % is set by controls: 0 for no effect and ±100 for the full control effect
Target sequence (Q27686 whole entry, looked up): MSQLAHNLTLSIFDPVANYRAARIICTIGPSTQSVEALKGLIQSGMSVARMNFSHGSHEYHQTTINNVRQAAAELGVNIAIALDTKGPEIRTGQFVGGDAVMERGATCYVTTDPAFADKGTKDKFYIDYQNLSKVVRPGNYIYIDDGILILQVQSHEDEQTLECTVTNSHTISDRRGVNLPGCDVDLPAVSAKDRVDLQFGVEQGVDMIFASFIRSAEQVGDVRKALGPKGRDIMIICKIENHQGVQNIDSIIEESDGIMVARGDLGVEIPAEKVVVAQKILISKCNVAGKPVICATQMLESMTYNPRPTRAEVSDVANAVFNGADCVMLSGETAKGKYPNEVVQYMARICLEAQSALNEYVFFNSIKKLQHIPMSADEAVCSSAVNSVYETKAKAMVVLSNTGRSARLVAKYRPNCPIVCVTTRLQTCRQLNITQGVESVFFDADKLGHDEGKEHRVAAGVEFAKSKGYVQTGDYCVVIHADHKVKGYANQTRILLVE
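Kinase-Glo luminescence read after 1 h RT reaction of 0.1 nM LmPK with 0.5 mM PEP and 0.1 mM ADP. Activity scaled between uninhibited and enzyme-free controls.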
TbPYK inhibitor: qHTS of Trypanosoma Brucei Inhibitors; TbPYK enzyme, Kinase-Glo Plus ATP luminescence, 45 min; Potency, µM (doses to about 76.8 µM), inactives show at the highest dose activity, negative = inhibition, usual class: inhibitors; 410,000 compounds, 0.12% hits; AID 624173, 2012; note: potency is the fitted concentration of half-maximal effect; % is set by controls: 0 for no effect and ±100 for the full control effect; nearly all actives have a fitted effect of over 50% in size
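Luminescence from Kinase-Glo Plus, added after a 45-minute room-temperature reaction, served as the end-point read-out. The enzyme and substrate were preincubated with compound before ADP (130 uM final) initiated turnover. Concentration-effect curves came from normalized qHTS data.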
Cycloheximide cs: Cycloheximide Counterscreen for Small Molecule Inhibitors of Shiga Toxin. cell reporter, cycloheximide protein synthesis inhibition counterscreen. max response, %. 300,000 compounds, 12% hits; in the data active = max response mostly above about 13%, no sharp cut-off; inactive = mostly below about 14%; note: read at 38.3 µM for the half of the compounds with a filed dose; 0% is about no effect
Shiga toxin inh: A qHTS for Small Molecule Inhibitors of Shiga Toxin; Vero cells, Shiga toxin protein synthesis inhibition reporter; AID 2315, 2010; 290,000 compounds, 9.2% hits; inhibition, % at 38.7 µM; in the data active = inhibition mostly above about 28%, no sharp cut-off; inactive = mostly below about 43%; note: 0% is about no effect
Giardia FBPA inh: qHTS Assay for Inhibitors of Fructose-1,6-bisphosphate Aldolase from Giardia Lamblia; purified Giardia FBPA; 290,000 compounds, 0.71% hits; A8B2U2; Potency, µM (highest dose often 59.6 µM), inactives show at the highest dose activity, negative = inhibition, actives largely listed as inhibitors; AID 2451, 2010; note: potency is the fitted concentration of half-maximal effect; % is set by controls: 0 for no effect and ±100 for the full control effect; nearly all actives have a fitted effect of over 55% in size
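40 nM FBPA preincubated 10 min at RT with compound (up to 57.5 uM final), then substrate plus GAPDH/TPI/NAD/arsenate coupling and diaphorase/resazurin added. Fluorescence read after 20 min at RT, 525/598 nm.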
RE007 growth inh: qHTS Assay for Inhibitors of the HIV-1 protein Vpr. Potency, µM (series often up to 92.2 µM), without a hit: at the highest dose activity change, negative = less growth, actives largely listed as inhibitors. S. pombe RE007 Vpr strain, BacTiter-Glo ATP luminescence, 24 h. 360,000 compounds, 0.21% hits; active = well fitted falling curve with a large enough effect; inconclusive = small, poorly fitted or top-dose-only effect; inactive = no such curve, though single readings can be large or run the other way; note: potency is the fitted concentration of half-maximal effect; % is set by controls: 0 for no effect and ±100 for the full control effect; nearly all actives have a fitted effect of over 50% in size
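Fission yeast RE007 carrying one integrated HIV-1 vpr copy, seeded at OD 0.01 in PMG+AL medium with 23 nL pinned compound. Grown 24 h at 30 degrees; viability read by BacTiter-Glo luminescence after 5 min.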
Numbers without * were called inactive; ? = inconclusive; . = no result given; + = active, no number; [ ] = another dose, or the depositor's remark. This excerpt belongs to a sample that is enriched for hits. Unless noted, calls come from the whole dose curve; as a rule, active = well fitted curve in the direction sought with a large enough effect; inconclusive = small, poorly fitted or top-dose-only effect, or another doubt; inactive = no such curve, though single readings can be large; an effect the other way counts as inactive or inconclusive.

SMILES | LmPK inh | TbPYK inhibitor | Cycloheximide cs | Shiga toxin inh | Giardia FBPA inh | RE007 growth inh
CCc1ccc(NC(=O)CSc2nc(C)cc(COC)c2C#N)cc1 | . | 1% | . | . | . | .
Cc1cc(C)n(-c2nc(NC(C)(C)C)nc(NC(C)(C)C)n2)n1 | 4% | 4% | -4 | -10 | . | -4%
Oc1ccc(Nc2nc(-c3ccccc3)nc3ccccc23)cc1 | -1% | 1% | -2 | -6 | 0% | -14%
COc1cccc(NC(=O)CSc2nnc(NC(=O)NC3CCCCC3)s2)c1 | . | 3% | . | . | . | .
COc1ccc(C(=O)N/N=C(/C)c2cccc(NC(=O)c3ccncc3)c2)cc1OC | -9% | 4% | 3 | 2 | . | 1%
CC(C)=CCC/C(C)=C/CO/N=C1/C[C@@H](O)[C@@H](O)[C@@H]2[C@@H]3C(=O)N(Cc4ccc5c(c4)OCO5)C(=O)[C@H]3CC[C@H]12 | . | . | . | . | 0%[12.9 µM] | .
N#Cc1c(N)nc(SCc2ccccc2)c(C#N)c1-c1ccco1 | 0% | -9% | 15* | 6 | -12% | 7%
Fc1ccc(OCc2nc(-c3cccs3)no2)cc1 | -4% | 0% | 41* | 110* | 0% | 6%
CS(=O)(=O)N1CCc2cc(C(=O)Nc3ccc(S(N)(=O)=O)cc3)ccc21 | . | 0% | . | . | . | .
COc1ccc(OC)c(NC(=O)CCCC(=O)NC2CCCCC2)c1 | -3% | 2% | 1 | -10 | -2% | 11%
C=CCn1c2ccccc2c(=O)c2cc(C#CC3(O)CCCCC3)ccc21 | 4% | -2% | 44* | 55* | -27% | 0%
O=C1Nc2ccccc2/C1=C/c1ccccc1F | 2% | -10% | 13* | 28 | -6% | -9%
O=C(C1CCCCC1)N(CCN1CCCC1)c1nc2ccccc2s1 | -1% | 7% | 32* | 40 | 1% | 0%
CCOC(=O)c1cnc2c(ccc3ccccc32)c1NCCO | -6% | 1% | 12 | 38* | -28% | ?
O=C(NCc1nc2ccccc2[nH]1)C1CCCCC1 | -2% | 7% | 8 | 11 | 5% | 17%
CC(=O)c1cccc(OCc2cc(C(=O)N3CCSCC3)no2)c1 | -6% | -2% | 48* | 150* | . | 1%
Cc1ccc(SCC(=O)NCCSC(C)(C)C)cc1 | 3% | 0% | 29* | 35 | 2% | 0%
COc1ccc(/C(C)=N/Nc2ccccc2Cl)c(O)c1 | -16% | 11% | 37* | 48* | -6% | 39%
CCC(=O)c1ccc(N2CCC(C)CC2)c(F)c1 | -2% | 4% | 30* | 36* | 5% | 13%
COc1ccc(NC(=O)Nc2ccc(F)c(F)c2)c(OC)c1 | 5% | 0% | 14* | -1 | -5% | -3%
COc1ccc(CC(=O)Nc2cccc(-c3nnc(-c4ccc(C)cc4)o3)c2)cc1OC | 1% | 2% | 25* | 44 | 0% | 5%
CC1=C(c2ccc(C)c(C)c2)S(=O)(=O)N(Cc2ccc(C(=O)NC(C)c3ccccc3)cc2)C1=O (centres undefined) | . | -13% | . | . | . | .
O=C(c1ccco1)N1CCc2ccccc21 | -17% | -3% | 35* | 66* | -6% | 14%
CCOC(=O)c1cnn2c(C)cc(-c3ccc(F)cc3)nc12 | 1% | -8% | 33* | 53 | 0% | 0%
CCS(=O)(=O)c1ncc(N(Cc2ccco2)Cc2sccc2C)c(C(=O)Nc2ccc(C)cc2C)n1 | . | 1% | . | . | . | .
SMILES | LmPK inh | TbPYK inhibitor | Cycloheximide cs | Shiga toxin inh | Giardia FBPA inh | RE007 growth inh
CCCOc1ccc(N2C(=O)CC(N(Cc3ccc(OC)cc3)C(=S)Nc3ccccc3)C2=O)cc1 (centres undefined) | 4% | 1% | 25* | 30 | -3% | -12%
O=S(=O)(N/N=C1\CC(c2ccccc2)Oc2ccccc21)c1ccccc1 (centres undefined) | 5% | -3% | 18 | 35 | 1% | ?
Cc1ccccc1/C=N/Nc1ccc(Cl)nn1 | -4% | 1% | 11 | 30 | 6% | 8%
O=C1[C@H]2[C@H]3[C@H](O)[C@H](O)C/C(=N/OC[C@@H](O)COCc4ccco4)[C@@H]3CC[C@@H]2C(=O)N1C1CCCCC1 | . | . | . | . | -4%[12.9 µM] | .
COc1ccc(/C=C2/SC(c3ccc(C)cc3)=NC2=O)cc1OC | ? | ? | 7 | -3 | ? | 1%
Cc1cc(C)nc(NC(=O)CSc2nc3ccccc3s2)n1 | -11% | -5% | 33* | 83* | -3% | 7%
Cc1ccc(OCC(=O)NCc2cccs2)cc1 | 0% | . | 27* | 29* | 1% | -12%[3.69 µM]
O=C(CSc1cccs1)NCCc1ccccc1 | -1% | -4% | 42* | + | -1% | -7%
COc1cc(OC)c(N(C)C(=O)Nc2cn(CC(C)C)c(=O)c3ccccc23)cc1Cl | . | -3% | . | . | . | .
CCOC(=O)c1ccccc1NC(=O)CCc1c(C)nc2ncnn2c1C | . | 6% | . | . | . | .
O=C(COc1ccc(-c2nnco2)cc1)Nc1c(F)cccc1F | . | 2% | . | . | . | ?
CN(C)c1ccc(C(=O)Nc2sc(Nc3ccccc3)nc2C(N)=O)cc1 | . | -7% | . | . | . | .
COc1ccnc(Oc2ccc(C)cc2C)c1C#N | -1% | -12% | 18* | 11 | 3% | -5%
O=Cc1cn(-c2ccccc2)nc1-c1ccc(F)cc1 | 1% | 1% | + | 16 | 2% | -8%
C/C(=N\NC(=O)c1cc(C(C)C)[nH]n1)c1ccco1 | ? | -13% | 67* | 138* | 0% | -1%
O=C(Nc1nc2ccccc2[nH]1)C1CCC1 | ? | -5% | 42* | 108* | 0% | 3%
COc1ccc(-n2ncc3c(NCc4ccccn4)ncnc32)cc1 | 0% | 9% | 50* | 90* | -17% | 3%
COc1ccc(NC(=O)[C@@H]2CCCN2C(=O)[C@@H]2Cc3ccccc3CN2C(=O)OC(C)(C)C)cc1 | 13% | 2% | 23 | 22 | . | -15%
CCNC(=S)N1CCC(c2nc3ccccc3s2)CC1 | -4% | -4% | -4 | -7 | 6% | 3%
